From PubChem BioAssay
The entries come from a sample that favours hits as a whole.
IDE exosite inh – insulin-degrading enzyme (human) exo-site inhibition | z-score at 20 µM | P14735 | actives 6.3% (n = 17,000) | purified IDE, FL-6b probe fluorescence polarization; active compounds read low;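 active means z-score of -3 or lower, meaning strong loss of probe binding signal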;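 further: His-tagged human IDE residues 42-1019 made in E. coli with 30 nM FL-6b probe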
Numbers without * were called inactive.

SMILES	IDE exosite inh
O=C1CN(S(=O)(=O)Cc2ccccc2)C[C@H]2[C@H](c3ccc(C#Cc4cccc(F)c4)cc3)[C@H](CO)N12	0.85
C[C@@H]1CN([C@@H](C)CO)C(=O)c2cc(N(C)C)ccc2O[C@@H]1CN(C)Cc1ccc(Oc2ccccc2)cc1	-1.4
COc1cccc(-c2ccc([C@@H]3[C@@H](CO)N4CCCCN(C(=O)NC(C)C)C[C@@H]34)cc2)c1	-6*
COc1cccc(-c2ccc([C@@H]3[C@@H](CO)N4C(=O)CN(C(=O)CN5CCOCC5)C[C@H]34)cc2)c1	-3.8*
Cn1cnc(S(=O)(=O)N2CCCCN3[C@H](C2)[C@@H](c2ccc(-c4ccccc4)cc2)[C@@H]3CO)c1	-1.5
CCc1cnc(N2[C@H](C#N)[C@H](c3ccc(C4=CCCC4)cc3)[C@H]2CO)s1	4.1
O=C(NC1CCCC1)[C@@H]1[C@@H](CO)[C@@H]2Cn3c(ccc(C4=CCCCC4)c3=O)[C@H]1N2CC1CC1	0.17
COc1ccc2c3c(n(C)c2c1)[C@@H](CO)NCC31CN(C(=O)Nc2ccccc2F)C1	1.4
O=C(Nc1ccccc1F)N1CC(=O)N2[C@@H](CO)[C@H](c3ccc(C#Cc4ccccc4)cc3)[C@@H]2C1	-8.9*
Cc1cccc(-c2ccc([C@@H]3[C@@H](CO)N4CCCCN(S(=O)(=O)c5ccccc5F)C[C@@H]34)cc2)c1	-27*
O=C(NC[C@H]1N[C@H](CO)[C@@H]1c1ccccc1)c1ccccc1F	0.72
CCC(=O)N1[C@H](CO)[C@H]2c3ccccc3N(C(=O)c3cnccn3)C[C@H]21	2
COc1ccccc1C#Cc1ccc([C@@H]2[C@H](CO)N3CCCCN(C(=O)C4CCC4)C[C@@H]23)cc1	-11*
C[C@@H]1CC=CC[C@H](c2ccc3c(c2)OCO3)NC(=O)[C@H](C)N(C)C(=O)c2ccccc2O1 (mixture of isomers)	-0.33
OC[C@@H]1[C@@H](c2ccc(C#Cc3ccccc3F)cc2)[C@@H]2CN(Cc3cncnc3)CCCCN12	-6.3*
CN(C)CC(=O)N1[C@@H](CO)[C@H](c2ccccc2)C12CN(C(=O)c1ccc(F)cc1)C2	0.64
COCC#Cc1ccc([C@@H]2[C@H]3CN(C(=O)Nc4cc(F)ccc4F)CCCCN3[C@H]2CO)cc1	4.3
CCCC#Cc1ccc([C@H]2[C@@H](CO)N3CCCCN(Cc4ccncc4)C[C@H]23)cc1	-1.6
CCCC#Cc1ccc([C@H]2[C@H]3CN(C(=O)CN4CCOCC4)CC(=O)N3[C@H]2CO)cc1	4.6
COc1ccccc1NC(=O)N1CCCCN2[C@H](CO)[C@@H](c3ccc(C#Cc4ccccc4)cc3)[C@H]2C1	-2.7
Cc1cccc(-c2ccc([C@H]3[C@H]4CN(C(=O)c5cccnc5)CC(=O)N4[C@H]3CO)cc2)c1	-2.8
COc1ccc(-c2ccccc2[C@@H]2[C@@H](C#N)N(C(=O)C3CCOCC3)[C@H]2CO)cc1	0.81
CN1CCN(C(=O)C[C@@H]2CC[C@@H]3[C@H](COC[C@@H](O)CN3CC3CCCCC3)O2)CC1	0.48
N#C[C@H]1[C@@H](c2ccccc2C2=CCCC2)[C@H](CO)N1S(=O)(=O)c1cccc(F)c1	1.6
CCC(=O)N1CCCCN2[C@H](C1)[C@H](c1ccc(/C=C/c3ccccc3)cc1)[C@@H]2CO	-10*
SMILES	IDE exosite inh
O=C(NC1CCCC1)N1CC(=O)N2[C@H](CO)[C@@H](c3ccc(-c4ccncc4)cc3)[C@H]2C1	1.1
C[C@@H]1CCCCO[C@H](CN(C)C(=O)C2CCCCC2)[C@H](C)CN([C@H](C)CO)C(=O)c2cc(NS(=O)(=O)c3ccccc3)ccc2O1	1.7
O=C(Cc1ccccc1)N1CC(=O)N2[C@@H](CO)[C@@H](c3ccc(C#Cc4ccccc4)cc3)[C@@H]2C1	0.82
CN1C(=O)c2cc(NC(=O)c3cnccn3)ccc2OC[C@H]2O[C@@H](CC(=O)N[C@@H]3CCN(Cc4ccccc4)C3)CC[C@@H]21	-7*
COCC#Cc1ccc([C@H]2[C@H](CO)N3C(=O)CN(C(=O)c4cccnc4)C[C@@H]23)cc1	5.4
Cc1cccc(-c2ccc([C@H]3[C@@H](CO)N4CCCCN(S(=O)(=O)c5ccccc5F)C[C@@H]34)cc2)c1	-0.051
CCC(=O)N1[C@H](CN(CC)C(=O)c2ccc(F)cc2)[C@H](c2ccccc2)[C@@H]1CO	2.1
O=C(c1ccc(F)cc1)N1CC(=O)N2[C@H](CO)[C@H](c3ccc(C#CCC4CCCC4)cc3)[C@@H]2C1	-0.91
O=C(Nc1ccc(F)cc1)N1C[C@@H]2N[C@H](C1)C2c1ccc(/C=C/c2ccccc2)cc1 (stereo not given in full)	0.82
COc1ccc2c3c([nH]c2c1)[C@H](CO)NCC31CCN(C(=O)Nc2ccccc2F)CC1	0.36
CC(=O)N1CCCCN2[C@@H](CO)[C@H](c3ccc(-c4cccc(C(=O)N(C)C)c4)cc3)[C@@H]2C1	4.6
COCCNC(=O)C[C@H]1CC[C@@H]2[C@H](COC[C@@H](O)CN2Cc2ccc(Cl)c(Cl)c2)O1	-0.15
COc1ccc(NC(=O)N2CCCCN3[C@@H](CO)[C@@H](c4ccc(-c5ccccc5C)cc4)[C@@H]3C2)cc1	-4.5*
O=C(C1CCCCC1)N1CC(=O)N2[C@H](CO)[C@@H](c3ccc(-c4cccnc4)cc3)[C@@H]2C1	-5.1*
COc1ccc(-c2ccccc2[C@H]2[C@@H](C#N)N(C(=O)NC3CCCCC3)[C@H]2CO)cc1	1.3
